According to PubChem BioAssay AID1030 (National Center for Advancing Translational Sciences (NCATS), 2008):
Where “and” joins values, the source holds several entries; their conditions need not be identical. Identical values can stand only once. Out of some 220,000 compounds screened, about 16,000 (7.3%) were called active. A call without a number means that no potency is given here. Roughly 25% stayed inconclusive and do not appear here. This is one part of a sample in which actives are shown more often than they occur. Values without a mark were called inactive. The call rests on the fitted dose curve; in most records, active means well fitted inhibition curve with a large enough effect (not every such curve was filed as active); inconclusive means small, poorly fitted or top-dose-only effect, or another doubt; inactive means no such curve, though single readings can be large or run the other way.
Potency means the concentration at half of the fitted maximal effect.

These molecules were tested against Aldehyde dehydrogenase 1A1 (Homo sapiens) (UniProt P00352) (assay: qHTS Assay for Inhibitors of Aldehyde Dehydrogenase 1 (ALDH1A1)). Settings: Purified ALDH1A1, NADH fluorescence, propionaldehyde substrate; series mostly up to 75.3 µM.
Chain of Aldehyde dehydrogenase 1A1 (Homo sapiens) (P00352 whole entry, looked up): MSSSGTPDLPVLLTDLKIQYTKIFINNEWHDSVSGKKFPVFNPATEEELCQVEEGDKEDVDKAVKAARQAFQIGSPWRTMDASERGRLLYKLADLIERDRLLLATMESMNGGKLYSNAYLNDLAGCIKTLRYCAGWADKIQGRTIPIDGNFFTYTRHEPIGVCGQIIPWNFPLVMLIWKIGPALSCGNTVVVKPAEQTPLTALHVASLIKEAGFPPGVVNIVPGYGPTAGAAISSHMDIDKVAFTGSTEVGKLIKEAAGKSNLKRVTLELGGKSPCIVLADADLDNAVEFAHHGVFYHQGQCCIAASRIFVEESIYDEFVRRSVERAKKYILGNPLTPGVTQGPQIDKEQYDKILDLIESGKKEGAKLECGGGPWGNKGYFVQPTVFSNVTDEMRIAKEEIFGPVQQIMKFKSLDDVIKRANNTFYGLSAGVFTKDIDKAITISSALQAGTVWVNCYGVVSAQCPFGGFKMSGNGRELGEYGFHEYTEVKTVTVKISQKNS
For `Cc1ccnc(SCCn2c(Br)nc3c2c(=O)[nH]c(=O)n3C)n1`, the Potency was “inactive”. For `CCCCCC(=O)Nc1ccc(C(=O)N/N=C/c2ccc([N+](=O)[O-])cc2)cc1`, the Potency was “inactive”. `COc1ccccc1N1CCN(/N=C\C(Br)=C\c2ccccc2)CC1` was tested, and the Potency was 5.62 µM (active). With `CC(C)=CCN1CCN(Cc2ccc(Oc3ncccn3)cc2)CC1CCO` (stereo not given) the Potency was “inactive”. `CC(NC(=S)NC1CCCCC1)C(c1ccccc1)N1CCOCC1` (stereo not given) was tested, and the Potency was “inactive”. In the case of `COC(=O)C(C(=O)Nc1cccc(Cl)c1C)C1CCCC1` (stereo not given), the Potency was “inactive”. `CC(C)OCCCNC(=O)c1ccc(C2SCC(=O)N2Cc2ccco2)cc1` (stereo not given) was tested, and the Potency was 10 µM (active). In the case of `Cc1ccc(C(=O)N2CCN(S(=O)(=O)N3CCOCC3)CC2)cc1`, the Potency was “inactive”. In the case of `CCCCCC1CCC(c2nnc(SCC(C)=O)o2)CC1` (stereo not given), the Potency was “inactive”. For `COc1ccccc1C(=O)NNC(=O)c1ccc(NC(=O)c2ccccc2)cc1`, the Potency was “inactive”. `O=C1C(c2[nH]c3ccccc3c2O)=Nc2ccccc21` was tested, and the Potency was 15.8 µM (active). `O=C(c1ccc(N2CCOCC2)c([N+](=O)[O-])c1)N1CCN(S(=O)(=O)c2cccs2)CC1` was tested, and the Potency was “inactive”. In the case of `CNC(=O)COc1ccc(S(=O)(=O)Nc2ccccc2)cc1`, the Potency was “inactive”. In the case of `CCOC(=O)c1nn(-c2cccc(C)c2)cc1C(=O)c1ccccc1`, the Potency was 5.01 µM (active). For `COc1cc(C)c(S(=O)(=O)N2CCOCC2)c(C)c1C`, the Potency was “inactive”. `Cn1cnnc1SCc1nnc(-c2ccccc2Br)o1` was tested, and the Potency was “inactive”. For `COC(=O)Cc1ccc(Oc2ncc(C(F)(F)F)cc2Cl)cc1`, the Potency was “inactive”. With `CN(C)/C=C1/C(=O)Nc2ccccc21` the Potency was “inactive”. In the case of `O=C(NNc1cc(Cl)ccc1Cl)c1cccnc1Cl`, the Potency was “inactive”. With `Cc1ccc(O)c(CNc2nc3ccccc3n2C)c1` the Potency was “inactive”. With `CCOC(=O)c1c(C)[nH]c(C2=NNC(=NC(C)COC)SC2)c1C` (stereo not given) the Potency was 10 µM (active). In the case of `CCC(C)Sc1nc2c(c(=O)[nH]c(=O)n2C)n1CC(O)COc1cccc2ccccc12` (stereo not given), the Potency was 25.1 µM (active). In the case of `NC(=O)COC(=O)/C=C/c1ccc2ccccc2n1`, the Potency was “inactive”. `Cc1ccc(SCC(=O)Nc2ccc3c(c2)OCCO3)cc1` was tested, and the Potency was “inactive”. For `Cc1cc(=O)oc2c1c(C)nn2-c1ccc(Cl)cc1`, the Potency was “inactive”. For `Cc1ccc(C(=O)NC(=S)NCCN2CCOCC2)cc1`, the Potency was “inactive”. `CC(=O)NCCn1c(SCC(=O)Nc2ccc(C)cc2)nc2ccccc2c1=O` was tested, and the Potency was “inactive”. `CCOC(=O)c1ccc(NC(=O)c2cc(=O)[nH]c3ccccc23)cc1` was tested, and the Potency was “inactive”. For `Cc1cc(C)c(S(=O)(=O)NCC2CCC(C(=O)NCc3ccc4c(c3)OCO4)CC2)c(C)c1` (stereo not given), the Potency was 28.2 µM (active). With `CC(=O)NC1(c2ccc(F)cc2)CCN(C(=O)c2c(F)cccc2F)CC1` the Potency was “inactive”. `CCc1n[nH]c(=S)n1/N=C/c1c[nH]c2ccc(Br)cc12` was tested, and the Potency was “inactive”. In the case of `COC(=O)c1ccc(NC(=O)C(C)N2C(=O)c3ccccc3C2=O)cc1` (stereo not given), the Potency was “inactive”. `Cc1cc(C)c(C(N)=O)c(Cl)n1` was tested, and the Potency was “inactive”. With `O=C(CSc1nc2ccccc2[nH]1)c1cccs1` the Potency was “inactive”. `CCC1CCCCN1CCNS(=O)(=O)c1ccc2c(c1)CCN2C(C)=O` (stereo not given) was tested, and the Potency was “inactive”. For `COC(=O)C1=C(C)N(c2ccc(C)cc2)/C(=C/c2ccc(O)cc2)C1=O`, the Potency was “inactive”. `O=C(Nc1cccc(C(=O)N2CCCC2)c1)c1ccccc1` was tested, and the Potency was “inactive”. With `CCn1cc(C(=O)NCc2ccc3c(c2)OCO3)c2cc(OC)c(OC)cc2c1=O` the Potency was “inactive”. For `Cc1nnc(SCC(=O)N2CCN(c3ccccc3)CC2)n1-c1ccccc1`, the Potency was “inactive”. With `CCCNCc1cc(OCC)c(OCC(=O)Nc2ccccc2)cc1Br` the Potency was “inactive”. `O=C(/C=C/Sc1ncn[nH]1)c1ccc(Cl)cc1` was tested, and the Potency was 8.91 µM (active). For `Cc1ccc(-c2c(C)n([O-])c3c([n+]2=O)CCC3)cc1`, the Potency was “inactive”. In the case of `Cc1ccc(OCC(=O)N2CCN(C(=O)c3cccnc3)CC2)cc1`, the Potency was “inactive”. `COc1ccc(C(c2nnnn2Cc2cccs2)N2CCN(c3ccccc3)CC2)cc1OC` (stereo not given) was tested, and the Potency was 2 µM (active). With `Cc1cccc(C(=O)NNC(=O)c2cccc([N+](=O)[O-])c2)c1` the Potency was “inactive”. With `CC(C)(C)CN1CCNC(=O)C1CC(=O)NC1Cc2ccccc2C1` (stereo not given) the Potency was “inactive”. With `CCOC(=O)N1CCN(Cc2nc(N)nc(Nc3ccc(C)cc3)n2)CC1` the Potency was “inactive”. With `Cc1cc(NC(=O)Nc2ccccc2[N+](=O)[O-])no1` the Potency was “inactive”. With `COc1ccc(/C=C/NC(=O)Cc2ccc(OC)c(OC)c2)cc1` the activity, negative = inhibition was 8.87% [at 13.5 µM] and 1.01% [at 13.5 µM]. `COc1ccc(CCNC(=O)C(=O)NCc2ccccc2C)cc1OC` was tested, and the Potency was “inactive”. In the case of `Cc1ccccc1CN1CCN(C(=O)c2cccc(F)c2)CC1`, the Potency was 15.8 µM (active). With `Cc1cccc(C(=O)Nc2ccccc2N2CCN(c3ccc(F)cc3)CC2)c1` the Potency was “inactive”. For `Cc1nc(Cl)c2oc3ccccc3c2n1`, the Potency was “inactive”. `COc1cc(C(F)(F)F)c(C(=O)N(C)c2ccc(Cl)cc2)cn1` was tested, and the Potency was “inactive”. `CN(C)S(=O)(=O)c1ccc(NC(=O)COC(=O)Cn2[nH]c(=O)c3ccccc3c2=O)cc1` was tested, and the Potency was 28.2 µM (active). For `CC[C@H](C)[C@@H](NC(=O)O[C@@H]1C(=O)c2cc(OC)ccc2O[C@H]1c1cccc(OC)c1)C(=O)OC`, the Potency was “inactive”. In the case of `CC1CC(NC(=O)/C(C#N)=C/c2ccc[nH]2)CC(C)(C)C1` (stereo not given), the Potency was “inactive”. For `CC(O)c1cccc(NC(=O)Cc2cccc3ccccc23)c1` (stereo not given), the Potency was “inactive”. With `Cc1c(Cl)cccc1NC(=S)NCc1ccc2c(c1)OCO2` the Potency was “inactive”. In the case of `Cc1c(Cl)cccc1NC(=O)CSc1ccc(-c2cccnc2)nn1`, the Potency was “inactive”. `O=C(CCC1CCCN(Cc2ccc(O)c(Cl)c2)C1)NCc1ccccc1F` (stereo not given) was tested, and the Potency was “inactive”. For `Cn1c(=O)[nH]c(=O)c2c1nc(NCCCn1ccnc1)n2Cc1cccc(Br)c1`, the Potency was “inactive”. In the case of `COc1ccc(C2CC(c3cccs3)Nc3nnnn32)cc1` (stereo not given), the Potency was “inactive”. `C=CCC(CC=C)(C(N)=O)c1ccccc1` was tested, and the Potency was “inactive”. `COc1ccc(C(=O)CSc2nnc(-c3ccco3)o2)cc1` was tested, and the Potency was “inactive”. `Cc1ccccc1/[N+]([O-])=C/c1ccncc1` was tested, and the Potency was 3.98 µM (active). With `O=C(CSc1ncccn1)NCCc1ccccc1` the Potency was “inactive”. In the case of `O=C(CSc1nc(-c2ccco2)cc(C(F)(F)F)n1)N1CCc2ccccc2C1`, the Potency was 11.2 µM (active). In the case of `O=C(CN1CCN(C(=O)c2ccco2)CC1)Nc1ccc(Cl)c(C(F)(F)F)c1`, the Potency was 17.8 µM (active). For `COc1ccc(F)c(-c2nc(CN3CCC(c4ccccc4)CC3)c(C)o2)c1`, the Potency was “inactive”. For `O=C(CNC(=O)c1cc(=O)[nH]c2ccccc12)Nc1ccc(F)c(F)c1`, the Potency was “inactive”. In the case of `Cc1c(C(=O)N2CCOCC2)[nH]c2ccc(OCc3ccccc3)cc12`, the Potency was “inactive”. For `Cn1nccc1NC(=O)CC(CC(=O)O)c1ccccc1` (stereo not given), the Potency was “inactive”. With `CSc1ccccc1NC(=O)CN(C)CC(=O)Nc1ccc(Cl)cc1[N+](=O)[O-]` the Potency was “inactive”. With `CCn1c(CNC(=O)c2ccco2)nnc1SCC(=O)Nc1cccc(F)c1` the Potency was “inactive”. In the case of `CCNC(=S)Nc1ccc(OC(F)(F)F)cc1`, the Potency was “inactive”. With `COc1ccc(CN(C)C(C)C(=O)NC2CCCc3ccccc32)cc1` (stereo not given) the Potency was “inactive”. In the case of `O=C(NCc1ccco1)c1cc2sccc2n1Cc1ccc(F)cc1`, the Potency was “inactive”. For `Cc1ccc(N(NC(=O)C(C)(C)O)C(=O)c2ccccc2)cc1C`, the Potency was “inactive”. In the case of `O=C1CCC[C@@H]2CC(N3CCCCC3)C[C@@H]3CCN1[C@H]23` (stereo not given in full), the Potency was “inactive”. `Cc1cc(N2CCOCC2)nc2ccc(NC(=S)N3CCN(Cc4ccccc4)CC3)cc12` was tested, and the Potency was “inactive”. For `COc1ccc(C(=O)NC(=S)Nc2ccc(Cl)cn2)cc1OC`, the Potency was “inactive”. With `COc1ccc(CCNC(=O)COC(=O)/C=C/c2cccs2)cc1OC` the Potency was “inactive”. For `CN1C(=O)/C(=C\c2cc(Br)cs2)c2ccccc21`, the Potency was “inactive”. With `COc1ccc(CCNCC(O)Cn2ccc3ccccc32)cc1OC` (stereo not given) the Potency was “inactive”. With `Clc1cccc(N=C2NN=C(c3ccc4c(c3)OCCO4)CS2)c1` the Potency was 28.2 µM (active). For `COc1ccccc1NC(=O)c1c(Br)cnn1C`, the Potency was “inactive”. With `N#Cc1c(NC(=O)CSc2nc3ccccc3c(=O)n2Cc2ccco2)sc2c1CCCC2` the Potency was 25.1 µM (active). In the case of `Cc1cc(N2CCN(C)CC2)nc2ccc(NC(=S)N3CCOCC3)cc12`, the Potency was “inactive”. With `CCO[C@@H]1OC(C(=O)NCc2nc3ccccc3[nH]2)=C[C@H](C2CCCCC2)[C@H]1CCCO` the Potency was “inactive”. In the case of `CC(=O)c1c(C)[nH]c(C(=O)OCC(=O)NCCC(C)C)c1C`, the Potency was “inactive”. In the case of `Cc1ccc(SCC(=O)Nc2ncc(C)s2)cc1`, the Potency was “inactive”. In the case of `Cc1cccc(C)c1NC(=O)CNC(=O)Cc1ccc(Br)cc1`, the Potency was “inactive”. With `O=[N+]([O-])/C(N=Nc1ccccc1)=N\Nc1ccccc1` the Potency was 14.1 µM (active). `CC1=NNC(=O)C1CCC(=O)N/N=C\c1cccc(Cl)c1` (stereo not given) was tested, and the Potency was “inactive”. In the case of `CCN(CC)C(=O)C(=O)Nc1cccc(Br)c1`, the Potency was “inactive”. `Cc1cc(C)n(-c2ccc(C(=O)O)cc2[N+](=O)[O-])n1` was tested, and the Potency was “inactive”. With `NS(=O)(=O)c1ccc(NC(=S)NNC(=O)c2cccs2)cc1` the Potency was 12.6 µM (active). `Cc1ccc(-n2nc(C)c(/C=N/NC(=O)c3cccs3)c2Cl)cc1` was tested, and the Potency was “inactive”. In the case of `Cc1cc(CNCc2c(C(=O)N(C)Cc3ccccc3)nc3ccccn23)nn1C`, the Potency was “inactive”. In the case of `O=C(CSc1nc2c(cnn2-c2ccc(F)cc2)c(=O)[nH]1)N1CCCCCC1`, the Potency was 0.126 µM (active). With `COc1ccccc1CSc1ncc(-c2ccc([N+](=O)[O-])cc2)[nH]1` the Potency was 28.2 µM (active). `Cc1ccnc(NC(=O)c2ccc(Cl)c([N+](=O)[O-])c2)c1` was tested, and the Potency was “inactive”. For `C1CC1Cc1noc(CN2CCN(CC3CC3)CC2)n1`, the Potency was “inactive”. For `COCCCN1C(=O)C(=O)/C(=C(/O)c2ccc3c(c2)CC(C)O3)C1c1cccnc1` (stereo not given), the Potency was 39.8 µM (active). `Cc1ccc(C2C3=C(Nc4[nH]n(-c5ccccc5)c(=O)c42)c2ccccc2C3=O)cc1` (stereo not given) was tested, and the Potency was 11.2 µM (active). With `CC(C)NC(=S)N1CCN(S(C)(=O)=O)CC1` the Potency was “inactive”. In the case of `COc1cc(C(=O)NCc2ccc3c(c2)cc(C)n3C)cc(OC)c1OC`, the Potency was “inactive”. For `CCc1ccc(NC(=O)c2ccc(Cn3cc([N+](=O)[O-])cn3)cc2)cc1`, the Potency was “inactive”. With `O=C(c1ccc(S(=O)(=O)c2ccccc2)cc1)N1CCCCCC1` the Potency was “inactive”.
